Measurements as given in the supplement of paper PMC6897291.

System: RIVA
Assay: growth inhibition by drug alone (1 - RLU/untreated control) (fraction); higher = stronger inhibition
Conditions: 177Lu-lilotomab satetraxetan 0 ug/ml
Procedure: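 RIVA (RI-1) ABC-DLBCL cells were pretreated or not for 18 h with 0.5 ug/ml 177Lu-lilotomab satetraxetan (600 MBq/mg), washed and seeded (3000 cells/well) on 384-well plates pre-printed with the Selleck Cambridge Cancer Compound library. Viability was read by RealTime-Glo luminescence on days 3-6 after seeding. Effect = 1 - RLU/mean RLU of the 48 untreated no-drug control wells per plate; Bliss score = (M-E)/(1-Fa).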

SMILES | growth inhibition by drug alone (10 nM, time (day): 3) | growth inhibition by drug alone (10 nM, time (day): 4) | growth inhibition by drug alone (10 nM, time (day): 5) | growth inhibition by drug alone (10 nM, time (day): 6) | growth inhibition by drug alone (100 nM, time (day): 3) | growth inhibition by drug alone (100 nM, time (day): 4) | growth inhibition by drug alone (100 nM, time (day): 5) | growth inhibition by drug alone (100 nM, time (day): 6)
CN(C)CCN(C)CCc1ccc(Cl)c(Cl)c1 | -0.216 | -0.209 | -0.338 | -0.472 | -0.276 | -0.227 | -0.333 | -0.453
O=C(Oc1ccc([N+](=O)[O-])cc1)N1CCC(C(O)(c2ccc3c(c2)OCO3)c2ccc3c(c2)OCO3)CC1 | 0.0104 | -0.0507 | -0.0874 | -0.233 | -0.163 | -0.136 | -0.159 | -0.226
CC(C)[C@]12O[C@H]1[C@@H]1O[C@]13[C@]1(O[C@H]1C[C@H]1C4=C(CC[C@@]13C)C(=O)OC4)[C@@H]2O [Triptolide] | 0.376 | 0.671 | 0.753 | 0.792 | 0.907 | 0.934 | 0.957 | 0.967
N[C@@H](Cc1ccc(N(CCCl)CCCl)cc1)C(=O)O [Melphalan] | -0.0205 | 0.000425 | -0.0866 | -0.459 | -0.259 | -0.175 | -0.164 | -0.265
CC[C@@H](C(=O)[C@@H](C)[C@@H](O)[C@H](C)[C@@H]1O[C@@H]([C@@H](CC)C(=O)O)CC[C@@H]1C)[C@H]1O[C@]2(C=C[C@@H](O)[C@]3(CC[C@@](C)([C@H]4CC[C@](O)(CC)[C@H](C)O4)O3)O2)[C@H](C)C[C@@H]1C [Salinomycin (Procoxacin)] | 0.136 | 0.0825 | -0.0184 | -0.226 | 0.144 | 0.126 | 0.0706 | -0.0392
